# Test results as given in PubChem BioAssay (Tox21).
# Results filed as inconclusive are left out. Active and inactive are the calls of the source. Unless noted, calls follow the shape of the full dose curve.
# Test system: not listed separately
# Assay: qHTS assay to identify small molecule antagonists of the estrogen related receptor signaling pathway with the pleiotropic PPARgamma coactivator (PGC) from Tox21 10K library (AID 1224841; call rule not given here; also: actives are mostly falling curves and most rising ones were filed inactive; nearly all actives have a fitted effect of over 50% in size; also: potency is read from the fitted curve at half-maximal effect)
# Details: PGC/ERR reporter cell line, ONE-Glo luciferase, 18 h; series mostly up to 92.4 µM; activity, negative = inhibition: at the top concentration
# In short: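 One-Glo luminescence, measured after half an hour at room temperature, quantified reporter output of PGC/ERR cells. These had been plated at 2,000 per well, incubated 6 h, dosed with compounds in DMSO, then kept 18 h at 37 C.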
# % is scaled to controls: 0 for no effect and ±100 for the full control effect.
SMILES,"activity, negative = inhibition",Potency
COc1nc(C)nc(NC(=O)NS(=O)(=O)c2ccccc2OCCCl)n1,1.78% (inactive),
C=CCCC=C,260% (inactive),
CC(C)(C)c1ccc(OC(=O)c2ccccc2O)cc1,211% (inactive),
Cc1ncc(CO)c(CN)c1O,0.713% [at 42.5 µM] (inactive),
Cc1nc(N)nc(N)c1-c1ccc(Cl)c(Cl)c1,,0.841 µM (active)
CCOc1ccc(OCC)c(Cl)c1,4.09% (inactive),
O=S(=O)(O)C(F)(F)F,2.53% (inactive),
CCCCCCn1c(=O)c2c(ncn2C)n(C)c1=O,1.39% [at 42.5 µM] (inactive),
CC(CNC1CCCCC1)OC(=O)c1ccccc1 (stereo unspecified),-8.9% [at 42.5 µM] (inactive),
CCCc1c2oc(C(=O)O)cc(=O)c2cc2c(=O)cc(C(=O)O)n(CC)c12,8.3% [at 42.5 µM] (inactive),
CCCCCCCCCC#N,-9.98% (inactive),
Clc1cccc(-c2cc(Cl)cc(Cl)c2)c1,9.64% (inactive),
CN1CCN(C2=Nc3cc(F)ccc3Cc3ccccc32)CC1,-2.44% [at 42.5 µM] (inactive),

# Test system: not listed separately
# Assay: qHTS assay to identify small molecule agonists of the estrogen related receptor signaling pathway with the pleiotropic PPARgamma coactivator (PGC) from Tox21 10K library (AID 1224842; active = well fitted activation curve with a large enough effect in the repeat runs; also: nearly all actives have a fitted effect of over 15% in size; also: potency is read from the fitted curve at half-maximal effect)
# Details: PGC/ERR reporter cell line, luciferase ONE-Glo, 18 h; series mostly up to 92.4 µM; activation: at the top concentration
# In short: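 PGC/ERR reporter cell line, 2,000 cells per well, incubated 6 h at 37 C before 23 nL compound in DMSO was added. After 18 h at 37 C, One-Glo luminescence read following 30 min at room temperature.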
SMILES,activation,Potency
COc1nc(C)nc(NC(=O)NS(=O)(=O)c2ccccc2OCCCl)n1,0.581% (inactive),
CC(C)(C)c1ccc(OC(=O)c2ccccc2O)cc1,,10.9 µM (active)
Cc1ncc(CO)c(CN)c1O,-0.0785% [at 42.5 µM] (inactive),
Cc1nc(N)nc(N)c1-c1ccc(Cl)c(Cl)c1,-21.8% [at 42.5 µM] (inactive),
CCOc1ccc(OCC)c(Cl)c1,1.39% (inactive),
O=S(=O)(O)C(F)(F)F,0.782% (inactive),
CCCCCCn1c(=O)c2c(ncn2C)n(C)c1=O,0.422% [at 42.5 µM] (inactive),
CC(CNC1CCCCC1)OC(=O)c1ccccc1 (stereo unspecified),-2.47% [at 42.5 µM] (inactive),
CCCc1c2oc(C(=O)O)cc(=O)c2cc2c(=O)cc(C(=O)O)n(CC)c12,2.6% [at 42.5 µM] (inactive),
CCCCCCCCCC#N,-3.45% (inactive),
Clc1cccc(-c2cc(Cl)cc(Cl)c2)c1,1.43% (inactive),
CN1CCN(C2=Nc3cc(F)ccc3Cc3ccccc32)CC1,-1.05% [at 42.5 µM] (inactive),

# Biological target: Thyrotropin receptor (Homo sapiens) (UniProt P16473)
# Assay: qHTS assay to identify small molecule agonists of the thyroid stimulating hormone receptor (TSHR) signaling pathway (AID 1224843); also: nearly all actives have a fitted effect of over 45% in size
# Details: TSHR-HEK293 cells, cAMP HTRF, agonist mode, 30 min; series mostly up to 92.4 µM; activation: at the top concentration
# In short: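 HEK293/TSHR, 800 cells/well; cpd 30 min RT; add cAMP-d2 + anti-cAMP-cryptate, 1 h RT; fluorescence read on plate reader. 15-pt titration, n=3.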
# Chain of Thyrotropin receptor (Homo sapiens) (P16473 whole entry, looked up): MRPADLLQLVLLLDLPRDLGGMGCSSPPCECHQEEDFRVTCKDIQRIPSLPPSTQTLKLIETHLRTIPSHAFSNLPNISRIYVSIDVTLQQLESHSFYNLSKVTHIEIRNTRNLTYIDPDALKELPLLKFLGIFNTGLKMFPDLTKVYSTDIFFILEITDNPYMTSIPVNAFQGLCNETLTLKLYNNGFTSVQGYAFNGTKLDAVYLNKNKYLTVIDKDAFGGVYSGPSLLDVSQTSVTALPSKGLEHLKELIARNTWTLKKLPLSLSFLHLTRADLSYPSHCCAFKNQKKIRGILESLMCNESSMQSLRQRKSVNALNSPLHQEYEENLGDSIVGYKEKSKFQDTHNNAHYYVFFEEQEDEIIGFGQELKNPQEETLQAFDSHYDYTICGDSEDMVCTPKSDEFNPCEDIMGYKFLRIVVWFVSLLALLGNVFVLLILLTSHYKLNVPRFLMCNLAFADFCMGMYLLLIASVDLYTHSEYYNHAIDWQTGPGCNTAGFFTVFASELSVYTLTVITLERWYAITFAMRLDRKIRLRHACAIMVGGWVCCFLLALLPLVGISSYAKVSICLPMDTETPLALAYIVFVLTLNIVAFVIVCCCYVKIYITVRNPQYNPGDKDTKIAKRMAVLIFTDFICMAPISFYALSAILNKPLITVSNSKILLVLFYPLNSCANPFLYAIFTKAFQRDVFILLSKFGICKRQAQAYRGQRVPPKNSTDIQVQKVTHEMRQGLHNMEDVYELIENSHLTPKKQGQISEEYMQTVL
row,SMILES,activation
1,C[C@@H]1CN(c2c(F)c(N)c3c(=O)c(C(=O)O)cn(C4CC4)c3c2F)C[C@H](C)N1,4.51% [at 19 µM] (inactive)
2,Cc1ccsc1C(=CCCN1CCC[C@@H](C(=O)O)C1)c1sccc1C,-2.59% [at 42.5 µM] (inactive)
3,C=CCCC=C,2.13% (inactive)
4,CN1C(=O)CC(c2ccccc2)C1=O (stereo unspecified),13.2% [at 42.5 µM] (inactive)
5,O=C(O)c1cccc(Cl)c1Cl,-1.34% (inactive)
6,OCC(CBr)(CBr)CBr,11.7% (inactive)
7,CC(C)(C)c1ccc(OC(=O)c2ccccc2O)cc1,-12.1% (inactive)
8,CN(C)C(=O)NC1(c2ccccc2)CCN(CCC[C@]2(c3ccc(Cl)c(Cl)c3)CCCN(C(=O)c3ccccc3)C2)CC1,-9.82% [at 19 µM] (inactive)
9,Oc1ccccc1F,-0.447% (inactive)
10,C/C(=N\O)[C@@H](C)NCC(C)(C)CN[C@H](C)/C(C)=N/O,-1.77% [at 42.5 µM] (inactive)
11,Cc1ncc(CO)c(CN)c1O,-2.76% [at 42.5 µM] (inactive)
12,CCOc1ccc(OCC)c(Cl)c1,-13.6% (inactive)
13,CCN(CC)CCOc1ccc(Cc2ccccc2)cc1,-2.39% [at 42.5 µM] (inactive)
14,CN1CCN(N)CC1,18.6% [at 42.5 µM] (inactive)
15,O=S(=O)(O)C(F)(F)F,-24% (inactive)
16,COC(=O)C(C)O (stereo unspecified),-8.67% (inactive)
17,CCOc1ccc(NS(=O)(=O)c2ccc(N)cc2)nn1,7.42% [at 42.5 µM] (inactive)
18,CCCCCCn1c(=O)c2c(ncn2C)n(C)c1=O,-4.18% [at 42.5 µM] (inactive)
19,CCC(=O)Nc1ccc(O)cc1,0.101% [at 42.5 µM] (inactive)
20,CC(CNC1CCCCC1)OC(=O)c1ccccc1 (stereo unspecified),-8.89% [at 42.5 µM] (inactive)
21,CN1CCN(c2c(F)cc3c(=O)c(C(=O)O)cn(CCF)c3c2F)CC1,-5.67% [at 42.5 µM] (inactive)
22,CCCc1c2oc(C(=O)O)cc(=O)c2cc2c(=O)cc(C(=O)O)n(CC)c12,-0.0503% [at 42.5 µM] (inactive)
23,C=CCCCCCCCCO,-1.8% (inactive)
24,CCCCCCCCCC#N,-12% (inactive)
25,CCCCNc1cc(C(=O)O)cc(S(N)(=O)=O)c1Oc1ccccc1,8.37% [at 42.5 µM] (inactive)
26,CC/C=C\CCOC(=O)C(C)C,4.44% (inactive)
27,FC(F)(F)C(Cl)(Cl)Cl,-3.4% (inactive)
28,O=C1CCCCC1C1CCCCC1 (stereo unspecified),-0.838% (inactive)
29,CN1CCN(C2=Nc3cc(F)ccc3Cc3ccccc32)CC1,-2.52% [at 42.5 µM] (inactive)

# Test system: not listed separately
# Assay: qHTS assay to identify small molecule agonists of the hypoxia (HIF-1) signaling pathway - cell viability counter screen (AID 1224844); also: nearly all actives have a fitted effect of over 50% in size; also: potency is read from the fitted curve at half-maximal effect
# Details: HRE-bla ME-180 viability, CellTiter-Glo luminescence, 17 h; series mostly up to 76.8 µM; activity change, negative = cytotoxicity: at the top concentration
# In short: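 In this counter screen, HRE-bla ME-180 cell viability after 17 hrs of compound exposure at 37C was read by CellTiter-Glo luminescence, multiplexed with the beta-lactamase reporter measurement.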
SMILES,"activity change, negative = cytotoxicity",Potency
C[C@@H]1CN(c2c(F)c(N)c3c(=O)c(C(=O)O)cn(C4CC4)c3c2F)C[C@H](C)N1,-0.675% [at 15.8 µM] (inactive),
COc1nc(C)nc(NC(=O)NS(=O)(=O)c2ccccc2OCCCl)n1,-4.42% (inactive),
CN1C(=O)CC(c2ccccc2)C1=O (stereo unspecified),1.64% [at 35.3 µM] (inactive),
O=C(O)c1cccc(Cl)c1Cl,0.986% (inactive),
OCC(CBr)(CBr)CBr,-1.51% (inactive),
CCC(=O)c1ccc2c(c1)N(CCCN(C)C)c1ccccc1S2,-12.1% [at 35.3 µM] (inactive),
CC(C)(C)c1ccc(OC(=O)c2ccccc2O)cc1,-8.42% (inactive),
CN(C)C(=O)NC1(c2ccccc2)CCN(CCC[C@]2(c3ccc(Cl)c(Cl)c3)CCCN(C(=O)c3ccccc3)C2)CC1,-18.7% [at 15.8 µM] (inactive),
Oc1ccccc1F,-8.6% (inactive),
C/C(=N\O)[C@@H](C)NCC(C)(C)CN[C@H](C)/C(C)=N/O,1.29% [at 35.3 µM] (inactive),
Cc1ncc(CO)c(CN)c1O,3.62% [at 35.3 µM] (inactive),
CCOc1ccc(OCC)c(Cl)c1,-0.989% (inactive),
CC1(O)CSC(C)(O)CS1 (stereo unspecified),-21.2% (inactive),
CCN(CC)CCOc1ccc(Cc2ccccc2)cc1,6.91% [at 35.3 µM] (inactive),
CN1CCN(N)CC1,0.662% [at 35.3 µM] (inactive),
O=S(=O)(O)C(F)(F)F,-2.6% (inactive),
CCCCCCn1c(=O)c2c(ncn2C)n(C)c1=O,0.561% [at 35.3 µM] (inactive),
CC(CNC1CCCCC1)OC(=O)c1ccccc1 (stereo unspecified),3.92% [at 35.3 µM] (inactive),
CN1CCN(c2c(F)cc3c(=O)c(C(=O)O)cn(CCF)c3c2F)CC1,-0.246% [at 35.3 µM] (inactive),
O=CCCc1ccccc1,1.45% (inactive),
CCCc1c2oc(C(=O)O)cc(=O)c2cc2c(=O)cc(C(=O)O)n(CC)c12,0.34% [at 35.3 µM] (inactive),
CCCCCCCCCC#N,-0.602% (inactive),
Clc1cccc(-c2cc(Cl)cc(Cl)c2)c1,,53 µM (active)
CCCCNc1cc(C(=O)O)cc(S(N)(=O)=O)c1Oc1ccccc1,0.787% [at 35.3 µM] (inactive),
FC(F)(F)C(Cl)(Cl)Cl,2.53% (inactive),
NC(=O)Cc1cccc(C(=O)c2ccccc2)c1N,1.77% [at 35.3 µM] (inactive),
CN1CCN(C2=Nc3cc(F)ccc3Cc3ccccc32)CC1,1.81% [at 35.3 µM] (inactive),
